According to the supplement of paper PMC10849652:
About 8,800 targets were measured; listed, in parts, are those with a hit and a random draw of the rest. About 0.5% of all pairs of compound and target were hits. Unmarked numbers belong to inactive results.

Experiments:
Test in all cases: log2 fold change, soluble protein after heating vs DMSO (PISA); higher = thermal stabilisation; K562 lysate, 10 uM; active = over 0.2 and 3.5 SD of the protein, either way, in both replicates (recomputed)
nilotinib = compound: Cc1cn(-c2cc(NC(=O)c3ccc(C)c(Nc4nccc(-c5cccnc5)n4)c3)cc(C(F)(F)F)c2)cn1 [nilotinib]
Method in brief: (§1)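 K562 pellets were dounce-homogenised in PBS pH 7.4 with 1 mM MgCl2, and the crude extract at 1 mg/mL protein was treated with 10 μM compound for 30 min. Aliquots were heated for 3 min across 48°C-58°C, pooled, and brought to 0.5% NP-40 at 4°C; soluble protein was the supernatant after 21,000xg for 90 min. Soluble protein was quantified by TMTpro 16plex LC-MS/MS with channel sums equalised, and reported as log2 fold change in thermal stability against DMSO controls, with values from duplicates.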

[1] = compound: Cc1nc(Nc2n[nH]c3c2CN(C(=O)N[C@H](CN(C)C)c2ccccc2)C3(C)C)c2sccc2n1
Method in brief: as §1

dasatinib = compound: Cc1nc(Nc2ncc(C(=O)Nc3c(C)cccc3Cl)s2)cc(N2CCN(CCO)CC2)n1 [dasatinib]
Method in brief: as §1

[2] = compound: Cc1ncc(-c2ccnc(Nc3ccc(S(C)(=O)=O)cc3)n2)n1C(C)C
Method in brief: as §1

[3] = compound: Cn1cc(-c2ccc3c(c2)CCN3C(=O)Cc2cccc(C(F)(F)F)c2)c2c(N)ncnc21
Method in brief: as §1

quisinostat = compound: Cn1cc(CNCC2CCN(c3ncc(C(=O)NO)cn3)CC2)c2ccccc21 [quisinostat]
Method in brief: as §1

tipifarnib = compound: Cn1cncc1[C@@](N)(c1ccc(Cl)cc1)c1ccc2c(c1)c(-c1cccc(Cl)c1)cc(=O)n2C [tipifarnib]
Method in brief: as §1

[4] = compound: NC(=O)Nc1cc(-c2cccc(F)c2)sc1C(=O)N[C@H]1CCCNC1
Method in brief: as §1

[5] = compound: NC(=O)c1cnc(N[C@@H]2CCCC[C@@H]2N)nc1Nc1cccc(-n2nccn2)c1
Method in brief: as §1

[6] = compound: NC1(c2ccc(-c3nc4ccn5c(=O)[nH]nc5c4cc3-c3ccccc3)cc2)CCC1
Method in brief: as §1

CLCN3 (UniProt P51790)
Sequence of UniProt P51790 (P51790 whole entry, looked up): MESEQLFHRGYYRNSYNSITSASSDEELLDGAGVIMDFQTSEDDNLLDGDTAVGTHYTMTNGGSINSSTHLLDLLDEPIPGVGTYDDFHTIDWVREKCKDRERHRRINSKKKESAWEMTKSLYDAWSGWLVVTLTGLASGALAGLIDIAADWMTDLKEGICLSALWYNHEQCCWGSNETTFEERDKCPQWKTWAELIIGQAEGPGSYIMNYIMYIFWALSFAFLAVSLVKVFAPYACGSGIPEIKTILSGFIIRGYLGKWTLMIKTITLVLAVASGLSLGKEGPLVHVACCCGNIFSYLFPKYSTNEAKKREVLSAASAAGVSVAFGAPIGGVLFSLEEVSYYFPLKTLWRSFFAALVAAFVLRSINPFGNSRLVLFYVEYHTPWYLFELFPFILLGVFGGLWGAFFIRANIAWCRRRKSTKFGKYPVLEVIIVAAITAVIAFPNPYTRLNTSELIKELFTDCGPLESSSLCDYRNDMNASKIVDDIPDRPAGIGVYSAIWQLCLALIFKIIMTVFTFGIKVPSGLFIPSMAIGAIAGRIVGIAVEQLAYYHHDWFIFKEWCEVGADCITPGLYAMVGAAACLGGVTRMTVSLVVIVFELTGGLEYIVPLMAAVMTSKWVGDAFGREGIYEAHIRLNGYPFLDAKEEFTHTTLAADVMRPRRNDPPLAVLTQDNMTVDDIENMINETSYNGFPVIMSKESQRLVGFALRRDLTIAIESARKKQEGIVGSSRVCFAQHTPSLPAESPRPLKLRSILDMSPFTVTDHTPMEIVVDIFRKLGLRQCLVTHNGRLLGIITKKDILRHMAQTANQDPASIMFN
log2 fold change (nilotinib): 0.15
log2 fold change [1]: -0.043
log2 fold change (dasatinib): -0.033
log2 fold change [2]: 0.117
log2 fold change [3]: 0.046
log2 fold change (quisinostat): 0.056
log2 fold change (tipifarnib): -0.097
log2 fold change [4]: -0.064
log2 fold change [5]: -0.002
log2 fold change [6]: 0.071

CNOT6L (UniProt Q96LI5)
log2 fold change (nilotinib): -0.026
log2 fold change [1]: 0.016
log2 fold change (dasatinib): -0.053
log2 fold change [2]: 0.001
log2 fold change [3]: 0.01
log2 fold change (quisinostat): -0.054
log2 fold change (tipifarnib): -0.047
log2 fold change [4]: 0.055
log2 fold change [5]: -0.024
log2 fold change [6]: 0.003

CMBL (UniProt Q96DG6)
log2 fold change (nilotinib): -0.029
log2 fold change [1]: 0.054
log2 fold change (dasatinib): 0.155
log2 fold change [2]: 0.006
log2 fold change [3]: -0.025
log2 fold change (quisinostat): -0.047
log2 fold change (tipifarnib): -0.001
log2 fold change [4]: -0.027
log2 fold change [5]: -0.023
log2 fold change [6]: 0.149

CORO7 isoform 3 (UniProt P57737)
Sequence of UniProt P57737 (P57737 whole entry, looked up): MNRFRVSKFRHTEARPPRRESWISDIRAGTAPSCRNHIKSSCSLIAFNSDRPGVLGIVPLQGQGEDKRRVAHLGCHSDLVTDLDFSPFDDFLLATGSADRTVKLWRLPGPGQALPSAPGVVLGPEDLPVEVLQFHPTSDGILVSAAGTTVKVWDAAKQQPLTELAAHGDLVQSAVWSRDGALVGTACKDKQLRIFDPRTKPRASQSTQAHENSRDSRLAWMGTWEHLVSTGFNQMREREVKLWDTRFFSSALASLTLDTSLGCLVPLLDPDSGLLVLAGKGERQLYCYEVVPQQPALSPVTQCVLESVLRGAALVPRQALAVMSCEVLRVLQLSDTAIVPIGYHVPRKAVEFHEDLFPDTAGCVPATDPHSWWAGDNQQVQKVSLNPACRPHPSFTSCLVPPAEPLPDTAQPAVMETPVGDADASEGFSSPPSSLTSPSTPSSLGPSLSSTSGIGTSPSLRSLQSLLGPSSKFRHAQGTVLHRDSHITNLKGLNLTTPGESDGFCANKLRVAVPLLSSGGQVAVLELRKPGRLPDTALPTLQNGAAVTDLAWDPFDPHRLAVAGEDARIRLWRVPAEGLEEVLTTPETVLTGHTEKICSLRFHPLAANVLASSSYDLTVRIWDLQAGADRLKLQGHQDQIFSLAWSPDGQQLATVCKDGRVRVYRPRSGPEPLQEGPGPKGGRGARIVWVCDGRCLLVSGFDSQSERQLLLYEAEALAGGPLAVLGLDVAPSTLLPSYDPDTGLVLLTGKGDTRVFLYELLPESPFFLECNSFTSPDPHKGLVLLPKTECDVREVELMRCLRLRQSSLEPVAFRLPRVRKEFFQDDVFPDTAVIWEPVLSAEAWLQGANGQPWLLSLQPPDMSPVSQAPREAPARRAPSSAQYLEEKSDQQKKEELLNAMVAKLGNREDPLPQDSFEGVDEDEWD
log2 fold change (nilotinib): -0.006
log2 fold change [1]: 0.003
log2 fold change (dasatinib): -0.032
log2 fold change [2]: 0.01
log2 fold change [3]: 0.019
log2 fold change (quisinostat): -0.026
log2 fold change (tipifarnib): 0.005
log2 fold change [4]: 0.012
log2 fold change [5]: -0.016
log2 fold change [6]: -0.013

CMSS1 (UniProt Q9BQ75)
log2 fold change (nilotinib): -0.025
log2 fold change [1]: 0.014
log2 fold change (dasatinib): -0.019
log2 fold change [2]: 0
log2 fold change [3]: 0.014
log2 fold change (quisinostat): 0.023
log2 fold change (tipifarnib): 0.06
log2 fold change [4]: 0.013
log2 fold change [5]: 0.004
log2 fold change [6]: 0.031

DMAC2L (UniProt Q99766)
Sequence of UniProt Q99766 (Q99766 whole entry, looked up): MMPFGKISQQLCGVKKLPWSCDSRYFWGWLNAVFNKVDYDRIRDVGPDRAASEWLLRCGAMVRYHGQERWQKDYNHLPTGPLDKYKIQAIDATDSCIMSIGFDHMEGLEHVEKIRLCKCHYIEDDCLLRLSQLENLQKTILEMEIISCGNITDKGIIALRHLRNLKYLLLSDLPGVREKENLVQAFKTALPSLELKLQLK
log2 fold change (nilotinib): -0.021
log2 fold change [1]: 0.001
log2 fold change (dasatinib): 0.059
log2 fold change [2]: -0.04
log2 fold change [3]: -0.009
log2 fold change (quisinostat): 0.012
log2 fold change (tipifarnib): -0.017
log2 fold change [4]: -0.032
log2 fold change [5]: -0.006
log2 fold change [6]: 0.111

CINP isoform 3 (UniProt Q9BW66)
log2 fold change (nilotinib): -0.13
log2 fold change [1]: 0.065
log2 fold change (dasatinib): -0.073
log2 fold change [2]: 0.19
log2 fold change [3]: 0.024
log2 fold change (quisinostat): 0.015
log2 fold change (tipifarnib): -0.009
log2 fold change [4]: 0.034
log2 fold change [5]: 0.03

CIB1 (UniProt Q99828)
log2 fold change (nilotinib): -0.014
log2 fold change [1]: -0.016
log2 fold change (dasatinib): 0.022
log2 fold change [2]: 0.045
log2 fold change [3]: 0.008
log2 fold change (quisinostat): 0.004
log2 fold change (tipifarnib): 0.002
log2 fold change [4]: -0.011
log2 fold change [5]: 0.041
log2 fold change [6]: 0

CMPK2 (UniProt Q5EBM0)
log2 fold change (nilotinib): -0.075
log2 fold change [1]: -0.01
log2 fold change (dasatinib): -0.067
log2 fold change [2]: 0.005
log2 fold change [3]: -0.011
log2 fold change (quisinostat): -0.02
log2 fold change (tipifarnib): 0.042
log2 fold change [4]: 0.032
log2 fold change [5]: -0.006
log2 fold change [6]: 0.013

DLGAP5 (UniProt Q15398)
Sequence of UniProt Q15398 (Q15398 whole entry, looked up): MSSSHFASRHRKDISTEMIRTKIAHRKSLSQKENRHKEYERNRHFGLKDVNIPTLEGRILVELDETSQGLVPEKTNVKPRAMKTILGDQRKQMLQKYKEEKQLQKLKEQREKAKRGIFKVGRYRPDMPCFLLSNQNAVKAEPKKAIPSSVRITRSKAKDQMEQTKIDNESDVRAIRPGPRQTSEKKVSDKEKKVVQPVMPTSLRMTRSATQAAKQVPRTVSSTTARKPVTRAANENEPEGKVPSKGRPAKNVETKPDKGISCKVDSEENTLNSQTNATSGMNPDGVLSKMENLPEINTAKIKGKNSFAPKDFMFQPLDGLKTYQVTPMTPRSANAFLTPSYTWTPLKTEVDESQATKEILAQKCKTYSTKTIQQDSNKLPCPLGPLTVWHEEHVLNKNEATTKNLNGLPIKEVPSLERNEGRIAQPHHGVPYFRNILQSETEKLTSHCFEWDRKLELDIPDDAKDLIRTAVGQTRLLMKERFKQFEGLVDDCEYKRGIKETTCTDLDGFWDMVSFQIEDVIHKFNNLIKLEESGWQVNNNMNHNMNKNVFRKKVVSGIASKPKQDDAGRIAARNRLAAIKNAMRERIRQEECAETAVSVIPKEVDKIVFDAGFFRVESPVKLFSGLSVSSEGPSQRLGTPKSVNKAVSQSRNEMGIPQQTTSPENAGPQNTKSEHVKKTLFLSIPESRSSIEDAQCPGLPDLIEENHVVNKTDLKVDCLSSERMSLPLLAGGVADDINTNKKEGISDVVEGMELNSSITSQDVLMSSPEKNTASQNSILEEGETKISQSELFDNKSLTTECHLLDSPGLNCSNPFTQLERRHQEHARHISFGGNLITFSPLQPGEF
log2 fold change (nilotinib): -0.013
log2 fold change [1]: 0.029
log2 fold change (dasatinib): -0.036
log2 fold change [2]: 0
log2 fold change [3]: 0.001
log2 fold change (quisinostat): -0.033
log2 fold change (tipifarnib): 0.001
log2 fold change [4]: 0.011
log2 fold change [5]: 0.006
log2 fold change [6]: 0.007

CORO1A (UniProt P31146)
log2 fold change (nilotinib): 0.003
log2 fold change [1]: -0.012
log2 fold change (dasatinib): -0.146
log2 fold change [2]: 0.022
log2 fold change [3]: 0.034
log2 fold change (quisinostat): -0.028
log2 fold change (tipifarnib): 0.032
log2 fold change [4]: -0.015
log2 fold change [5]: -0.017
log2 fold change [6]: -0.026

CSNK1E (UniProt P49674)
log2 fold change (nilotinib): -0.025
log2 fold change [1]: -0.008
log2 fold change (dasatinib): 0.053
log2 fold change [2]: 0.091
log2 fold change [3]: -0.078
log2 fold change (quisinostat): -0.075
log2 fold change (tipifarnib): -0.092
log2 fold change [4]: 0.059
log2 fold change [5]: 0.055
log2 fold change [6]: -0.06

DGCR8 (UniProt Q8WYQ5)
log2 fold change (nilotinib): -0.01
log2 fold change [1]: -0.002
log2 fold change (dasatinib): -0.061
log2 fold change [2]: -0.029
log2 fold change [3]: -0.02
log2 fold change (quisinostat): -0.007
log2 fold change (tipifarnib): 0.03
log2 fold change [4]: -0.032
log2 fold change [5]: -0.048
log2 fold change [6]: 0.003

DAZAP1 (UniProt Q96EP5)
log2 fold change (nilotinib): -0.066
log2 fold change [1]: 0.04
log2 fold change (dasatinib): 0.015
log2 fold change [2]: 0.044
log2 fold change [3]: -0.016
log2 fold change (quisinostat): 0.118
log2 fold change (tipifarnib): -0.039
log2 fold change [4]: 0.005
log2 fold change [5]: 0.01
log2 fold change [6]: -0.008

CLPB isoform 2 (UniProt Q9H078)
log2 fold change (nilotinib): -0.011
log2 fold change [1]: -0.003
log2 fold change (dasatinib): 0.076
log2 fold change [2]: -0.03
log2 fold change [3]: 0.018
log2 fold change (quisinostat): 0.008
log2 fold change (tipifarnib): -0.004
log2 fold change [4]: 0.005
log2 fold change [5]: 0.031
log2 fold change [6]: -0.016

CIAO2A (UniProt Q9H5X1)
Sequence of UniProt Q9H5X1 (Q9H5X1 whole entry, looked up): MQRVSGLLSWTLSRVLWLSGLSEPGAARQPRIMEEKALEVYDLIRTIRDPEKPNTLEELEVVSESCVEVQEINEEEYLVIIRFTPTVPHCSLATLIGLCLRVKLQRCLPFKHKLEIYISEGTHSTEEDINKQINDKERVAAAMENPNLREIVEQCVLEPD
log2 fold change (nilotinib): -0.018
log2 fold change [1]: 0.033
log2 fold change (dasatinib): -0.037
log2 fold change [2]: -0.074
log2 fold change [3]: 0.011
log2 fold change (quisinostat): 0.011
log2 fold change (tipifarnib): -0.067
log2 fold change [4]: -0.004
log2 fold change [5]: -0.027
log2 fold change [6]: -0.038

CLUH (UniProt O75153)
Sequence of UniProt O75153 (O75153 whole entry, looked up): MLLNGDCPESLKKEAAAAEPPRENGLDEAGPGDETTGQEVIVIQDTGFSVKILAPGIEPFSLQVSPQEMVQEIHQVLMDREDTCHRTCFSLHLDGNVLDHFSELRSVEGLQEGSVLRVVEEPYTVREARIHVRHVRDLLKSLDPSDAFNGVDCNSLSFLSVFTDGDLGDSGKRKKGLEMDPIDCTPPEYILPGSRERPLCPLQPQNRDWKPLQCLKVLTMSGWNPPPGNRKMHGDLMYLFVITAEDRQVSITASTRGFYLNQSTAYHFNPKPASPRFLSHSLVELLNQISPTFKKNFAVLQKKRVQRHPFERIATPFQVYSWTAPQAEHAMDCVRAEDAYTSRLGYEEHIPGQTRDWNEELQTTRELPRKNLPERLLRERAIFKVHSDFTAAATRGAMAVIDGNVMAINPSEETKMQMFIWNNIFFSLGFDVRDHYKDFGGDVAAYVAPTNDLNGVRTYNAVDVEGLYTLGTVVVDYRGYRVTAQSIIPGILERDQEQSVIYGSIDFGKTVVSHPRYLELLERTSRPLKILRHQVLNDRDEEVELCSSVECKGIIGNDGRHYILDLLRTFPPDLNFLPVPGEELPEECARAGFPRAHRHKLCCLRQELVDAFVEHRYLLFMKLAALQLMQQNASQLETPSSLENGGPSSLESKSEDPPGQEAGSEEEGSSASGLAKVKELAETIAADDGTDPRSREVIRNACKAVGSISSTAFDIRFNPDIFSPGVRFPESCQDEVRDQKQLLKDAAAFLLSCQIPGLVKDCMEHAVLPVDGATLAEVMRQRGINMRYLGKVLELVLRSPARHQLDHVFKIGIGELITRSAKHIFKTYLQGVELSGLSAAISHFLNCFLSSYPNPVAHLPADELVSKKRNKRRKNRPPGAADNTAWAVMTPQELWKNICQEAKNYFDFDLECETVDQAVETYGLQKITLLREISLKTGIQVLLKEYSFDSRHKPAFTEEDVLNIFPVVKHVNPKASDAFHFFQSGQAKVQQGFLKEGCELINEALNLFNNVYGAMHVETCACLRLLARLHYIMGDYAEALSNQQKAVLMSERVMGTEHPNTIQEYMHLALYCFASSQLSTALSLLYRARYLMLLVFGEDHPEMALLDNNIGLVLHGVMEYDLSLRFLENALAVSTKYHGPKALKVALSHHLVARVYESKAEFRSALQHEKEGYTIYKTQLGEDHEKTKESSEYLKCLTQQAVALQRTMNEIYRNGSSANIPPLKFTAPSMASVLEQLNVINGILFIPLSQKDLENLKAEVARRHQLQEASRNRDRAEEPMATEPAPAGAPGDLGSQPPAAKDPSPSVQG
log2 fold change (nilotinib): 0.009
log2 fold change [1]: 0.075
log2 fold change (dasatinib): -0.025
log2 fold change [2]: -0.007
log2 fold change [3]: 0.002
log2 fold change (quisinostat): -0.043
log2 fold change (tipifarnib): 0.007
log2 fold change [4]: 0.039
log2 fold change [5]: -0.006
log2 fold change [6]: 0.004

CSNK1D (UniProt P48730)
log2 fold change (nilotinib): 0.199
log2 fold change [1]: -0.384
log2 fold change (dasatinib): 0.028
log2 fold change [2]: -0.551 (active)
log2 fold change [3]: -0.059
log2 fold change (quisinostat): -0.049
log2 fold change (tipifarnib): -0.139
log2 fold change [4]: 0.021
log2 fold change [5]: 0.072

DLG3 isoform 2 (UniProt Q92796)
Sequence of UniProt Q92796 (Q92796 whole entry, looked up): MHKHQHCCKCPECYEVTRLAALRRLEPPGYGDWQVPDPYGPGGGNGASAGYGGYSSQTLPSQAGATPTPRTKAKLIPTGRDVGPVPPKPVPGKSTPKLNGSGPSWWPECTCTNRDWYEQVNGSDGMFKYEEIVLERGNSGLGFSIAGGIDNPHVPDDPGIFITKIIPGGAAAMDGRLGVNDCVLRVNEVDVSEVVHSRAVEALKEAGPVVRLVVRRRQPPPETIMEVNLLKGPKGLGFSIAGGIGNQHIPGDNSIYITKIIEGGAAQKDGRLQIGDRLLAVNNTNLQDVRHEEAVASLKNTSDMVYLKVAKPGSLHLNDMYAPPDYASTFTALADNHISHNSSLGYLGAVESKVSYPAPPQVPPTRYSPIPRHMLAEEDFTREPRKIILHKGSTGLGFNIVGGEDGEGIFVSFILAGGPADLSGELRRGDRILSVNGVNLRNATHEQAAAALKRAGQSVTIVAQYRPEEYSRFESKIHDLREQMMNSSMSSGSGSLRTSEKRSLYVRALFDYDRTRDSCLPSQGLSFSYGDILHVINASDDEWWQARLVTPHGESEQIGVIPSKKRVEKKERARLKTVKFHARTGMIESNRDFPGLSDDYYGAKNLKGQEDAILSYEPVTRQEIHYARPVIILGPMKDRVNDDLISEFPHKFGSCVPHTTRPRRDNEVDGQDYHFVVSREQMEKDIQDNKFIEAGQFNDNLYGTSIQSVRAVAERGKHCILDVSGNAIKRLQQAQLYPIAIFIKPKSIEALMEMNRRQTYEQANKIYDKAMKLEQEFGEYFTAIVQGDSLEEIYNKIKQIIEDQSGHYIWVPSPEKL
log2 fold change (nilotinib): -0.036
log2 fold change [1]: 0.027
log2 fold change (dasatinib): -0.062
log2 fold change [2]: 0.146
log2 fold change [3]: -0.004
log2 fold change (quisinostat): -0.007
log2 fold change (tipifarnib): 0.085
log2 fold change [4]: -0.03
log2 fold change [5]: -0.031
log2 fold change [6]: -0.049

CHORDC1 (UniProt Q9UHD1)
log2 fold change (nilotinib): 0.024
log2 fold change [1]: -0.003
log2 fold change (dasatinib): 0.016
log2 fold change [2]: 0.034
log2 fold change [3]: 0.008
log2 fold change (quisinostat): 0.018
log2 fold change (tipifarnib): 0.021
log2 fold change [4]: -0.015
log2 fold change [5]: 0
log2 fold change [6]: -0.005

CXorf38 (UniProt Q8TB03)
log2 fold change (nilotinib): 0.029
log2 fold change [1]: 0.013
log2 fold change (dasatinib): -0.04
log2 fold change [2]: 0.053
log2 fold change [3]: -0.034
log2 fold change (quisinostat): 0.004
log2 fold change (tipifarnib): 0.002
log2 fold change [4]: 0.006
log2 fold change [5]: 0.049
log2 fold change [6]: 0.009

DHRS3 (UniProt O75911)
log2 fold change (nilotinib): 0.007
log2 fold change [1]: 0.005
log2 fold change (dasatinib): 0.23 (active)
log2 fold change [2]: -0.028
log2 fold change [3]: 0.024
log2 fold change (quisinostat): -0.031
log2 fold change (tipifarnib): 0.06
log2 fold change [4]: 0.019
log2 fold change [5]: -0.078
log2 fold change [6]: -0.044

CUEDC2 (UniProt Q9H467)
log2 fold change (nilotinib): -0.038
log2 fold change [1]: 0.055
log2 fold change (dasatinib): 0.015
log2 fold change [2]: 0.028
log2 fold change [3]: 0.009
log2 fold change (quisinostat): -0.046
log2 fold change (tipifarnib): 0.009
log2 fold change [4]: -0.012
log2 fold change [5]: -0.021
log2 fold change [6]: 0.016

DOCK10 (UniProt Q96BY6)
log2 fold change (nilotinib): -0.046
log2 fold change [1]: -0.008
log2 fold change (dasatinib): -0.086
log2 fold change [2]: -0.081
log2 fold change [3]: 0.025
log2 fold change (quisinostat): -0.636 (active)
log2 fold change (tipifarnib): -0.129
log2 fold change [4]: -0.011
log2 fold change [5]: 0.029
log2 fold change [6]: -0.086

DNAJC1 (UniProt Q96KC8)
log2 fold change (nilotinib): -0.03
log2 fold change [1]: 0
log2 fold change (dasatinib): -0.09
log2 fold change [2]: -0.012
log2 fold change [3]: 0.016
log2 fold change (quisinostat): 0.04
log2 fold change (tipifarnib): 0.004
log2 fold change [4]: 0.026
log2 fold change [5]: -0.028
log2 fold change [6]: 0.028

CHFR (UniProt Q96EP1)
log2 fold change (nilotinib): 0.035
log2 fold change [1]: 0.082
log2 fold change (dasatinib): 0.017
log2 fold change [2]: 0.019
log2 fold change [3]: 0.049
log2 fold change (quisinostat): 0.02
log2 fold change (tipifarnib): 0.013
log2 fold change [4]: 0.036
log2 fold change [5]: 0.246
log2 fold change [6]: 0.005

DFFB (UniProt O76075)
log2 fold change (nilotinib): 0.192
log2 fold change [1]: -0.062
log2 fold change (dasatinib): 0.008
log2 fold change [2]: 0.155
log2 fold change [3]: 0.012
log2 fold change (quisinostat): 0.038
log2 fold change (tipifarnib): -0.013
log2 fold change [4]: -0.049
log2 fold change [5]: 0.026
log2 fold change [6]: -0.047
